Our source for the inhibition values is PubChem BioAssay AID525 (The Scripps Research Institute Molecular Screening Center, 2006).

The whole screen tested about 65,000 compounds, of which about 360 (0.55%) were called active. This is one part of a sample in which actives are shown more often than they occur. Unmarked numbers belong to inactive results.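 Rule for the calls: active = inhibition above the mean inhibition of all tested compounds plus 3 SD (cut at about 48% in these data); inactive = the rest.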

The target of this experiment is Steroidogenic factor 1 (Homo sapiens) (UniProt Q13285). As to the kind of experiment: suppressors of SF-1 driven luciferase transcription – cell-based, CHO-K1, Gal4-SF-1 LBD, luciferase luminescence, primary screen (AID 525).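 Note: 0% = SF-1 transfected cells with DMSO and 100% = mock-transfected cells lacking SF-1.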 The settings on record: CHO-K1 Gal4-SF-1 LBD luciferase reporter; at 10 µM; active compounds read high.
Sequence of Steroidogenic factor 1 (Homo sapiens) (Q13285 whole entry, looked up, the tested form may be a part): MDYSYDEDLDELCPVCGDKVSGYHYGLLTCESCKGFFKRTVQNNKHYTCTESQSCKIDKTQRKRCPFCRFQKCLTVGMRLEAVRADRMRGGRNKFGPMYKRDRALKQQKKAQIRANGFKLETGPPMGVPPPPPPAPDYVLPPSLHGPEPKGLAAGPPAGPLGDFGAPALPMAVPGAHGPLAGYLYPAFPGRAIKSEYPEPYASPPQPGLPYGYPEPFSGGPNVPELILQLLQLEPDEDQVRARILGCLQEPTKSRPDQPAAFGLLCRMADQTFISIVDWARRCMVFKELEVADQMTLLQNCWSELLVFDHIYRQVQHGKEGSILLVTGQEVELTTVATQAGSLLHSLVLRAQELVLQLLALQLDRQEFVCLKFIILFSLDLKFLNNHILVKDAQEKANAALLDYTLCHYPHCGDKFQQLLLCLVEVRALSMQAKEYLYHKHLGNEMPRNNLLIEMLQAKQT
Take `Cc1cc(NC(=O)CCC(=O)N(c2ccccc2)C(C(=O)NC2CCCC2)c2ccncc2)no1` (configuration not stated): the inhibition (commonly the change of the read-out against control, counted positive when it falls) was -9.4%. For `CC(C)Cc1cc(C(=O)NCCc2ccccc2)no1` the value was -80.7%; for `O=C(c1cccc(C(=O)N2CCN(c3ccc(F)cc3)CC2)c1)N1CCN(c2ccc(F)cc2)CC1`, 6.4%; for `Cn1c(=O)c2c(nc(SCCNS(=O)(=O)c3ccccc3)n2C)n(C)c1=O`, 13.3%.

In the case of `COc1cccc(-c2nc3n(n2)C(c2ccccc2Cl)C(C(N)=O)=C(C)N3)c1` (configuration not stated), the inhibition was 17.2%. On to `O=S(=O)(c1cccs1)N1CCc2ccccc2C1`, for which the inhibition is 12.2%.

With `c1cc(-n2cnnn2)ccc1NC1=NCCC1`, the inhibition was 9.1%. In the case of `Cc1cccc(CC(=O)Nc2c3c(nn2-c2cccc(Cl)c2)CS(=O)C3)c1` (configuration not stated) it was 13.6%; in that of `Cc1cnc(NC(=O)CSc2nnc(-c3ccccc3)n2Cc2ccccc2)s1`, 13.7%; in that of `Nc1ccc(-c2nnc(-c3ccc(-c4ccccc4)cc3)o2)cc1`, -55.2%. In the case of `CCOc1cc(S(=O)(=O)NC2CC(C)(C)NC(C)(C)C2)ccc1F` it was -4.6%; in that of `COC(=O)c1c(NC(=O)c2cccs2)sc2c1CCCC2`, -28.2%; in that of `O=C(NCCCN1CCN(C2CCCCC2)CC1)Nc1ccccc1C(F)(F)F`, -13.5%.

For `CCCOC(=O)Nc1ccccc1C(N)=O`, the inhibition was -2.2%.

On to `O=C(CS(=O)(=O)c1cn(Cc2cccc(F)c2)c2ccccc12)N1CCCCC1`, for which the inhibition was -5.4%. For `CCCOc1ccc(/C(O)=C2/C(=O)C(=O)N(CCN(C)C)C2c2ccc(OC)c(OC)c2)cc1` (configuration not stated) the value was -2.4%; for `Brc1cccc(-c2nnc3n2CCC3)c1`, 3.8%; for `CCOC(=O)N1CCN(C(=O)C2CCCN(c3ncnc4c3sc3cccc(F)c34)C2)CC1` (configuration not stated), 2.8%. In the case of `N#Cc1ccc(OCCN2C(=O)NC3(CCSC3)C2=O)cc1` (configuration not stated) it was -12.8%; in that of `CC(=O)c1c(N2CCOCC2)nc(=S)n(Cc2ccccc2)c1C`, 4.9%.

With `COc1ccc(-c2nc(-c3ccccc3)no2)c(OC)c1`, the inhibition is 82.9% (active). In the case of `Clc1cccc(Cl)c1Cn1nnc(-c2cccs2)n1` it was -50.8%. In the case of `Cc1ccc(Cc2nc(-c3cccc(C)c3)no2)cc1` it was -53.9%; in that of `C/C(=N\O)C1(C)N(O)C(C)(C)C(c2ccc(Br)cc2)=[N+]1[O-]` (configuration not stated), 8.5%; in that of `O=C1CCC(Cc2ccccc2)N1` (configuration not stated), 7.6%. For `COc1cccc2sc(Nc3nc(C)c(C(C)=O)s3)nc12` the value was -109%; for `COC(=O)c1ccc(NC(=O)c2ccco2)cc1`, -85.3%. Regarding `COc1ccc(N2CCN(CCNC(=O)CCN3C(=O)COc4ccccc43)CC2)cc1`, the inhibition was 11.5%. In the case of `Cc1cccc(NC(=O)c2ccc3ccccc3n2)n1` it was -98.6%; in that of `CC(C)CNC(=O)c1cc(-c2ccc(Br)cc2)on1`, -52.5%; in that of `O=C(c1cnn2ccccc12)N1CCc2ccccc21`, -111%. In the case of `CCOC(=O)[C@H]1CCC[C@@H](NS(=O)(=O)c2ccc(NC(C)=O)cc2)C1` it was -18.3%; in that of `CCC(C(=O)NC1CCCC1)N(C(=O)c1snc(C(N)=O)c1N)c1ccc2c(c1)OCCO2` (configuration not stated), -2.2%. For `COc1cc(C2C3C(=O)N(c4ccccc4)C(=O)C3ON2c2ccccc2)ccc1O` (configuration not stated) the value was -51.7%; for `C/C(=C\c1ccco1)C1Nc2cccc3cccc(c23)N1`, 1.5%.

On to `CC(C)(CNCC(O)c1ccccc1)N1CCOCC1` (configuration not stated), for which the inhibition was -12.6%.

With `CCOc1ccc(-c2nnc(-c3ccco3)o2)cc1`, the inhibition is 48% (active). Take `CCn1c(CSc2nncn2-c2ccc(OC)cc2)nc2cc(S(=O)(=O)N(C)C)ccc21`: the inhibition is -10.1%.

On to `O=C(Cn1cc2c(n1)CCCCC2)NCCN1CCOCC1`, for which the inhibition is 8.1%. For `c1ccc(CSc2nnc(-c3ccco3)n2Cc2ccccc2)cc1` the value was -76%; for `O=C(C1CCN(S(=O)(=O)c2cnc[nH]2)CC1)N1CCN(Cc2ccc3c(c2)OCO3)CC1`, 6.1%; for `CCCCCCOC(=O)NCC(O)c1ccccc1` (configuration not stated), -52.5%. For `COc1ccc(OC)c(Nc2nc(-c3ccc(O)c(O)c3)cs2)c1` the value was 85.3% (active); for `CC1CN(c2cc(=O)n(Cc3ccc(F)cc3)c(=O)[nH]2)CC(C)O1` (configuration not stated), -7.1%. For `Cn1c(=O)c2cn(-c3cccc4ccccc34)cc2n(C)c1=O` the value was -21.5%.

Take `O=C(Nc1ccc(Cl)cn1)c1cnn2cccnc12`: the inhibition is -63.8%. In the case of `O=C(COc1ncnc2ccccc12)NC(=O)NCc1ccccc1` it was 2.4%; in that of `COc1cccc(N(CC(=O)NC2CCCC2)C(=O)Cn2nnc(-c3ccc(C)cc3)n2)c1`, -13.3%; in that of `O=C(CCS(=O)(=O)c1ccccc1)Nc1nc2c(s1)CCCC2`, -3.7%. Consider `C=CCn1c(=O)c2ccccc2n2c(SCC(=O)N3CCCc4ccccc43)nnc12`, for which the inhibition is 8.4%. For `Cn1c(=O)c2c(nc(SCC(=O)Nc3ccccc3N3CCCCC3)n2C)n(C)c1=O` the value was -2.8%. For `CC12CN(Cc3ccccc3)CC(C)(CN(Cc3ccccc3)C1)C2=NO` the value was 25.5%; for `COc1ccc(Nc2cc(C)nc(-n3nc(C)cc3C)n2)cc1`, 53.7% (active). In the case of `COc1ccccc1NC(=O)CSc1nnc(Cc2cccn2C)n1-c1ccc(F)cc1` it was 16.2%; in that of `Cc1csc(NC(=O)C2CCCN2C(=O)OCC(C)C)n1` (configuration not stated), 5.9%. For `CCN(c1ccccc1)S(=O)(=O)c1ccc(N)cc1`, the inhibition was -8.5%. In the case of `Nc1ncc(-c2cc3ccccc3oc2=O)s1` it was -79.3%. With `CC(C)(C)NC(=O)Cn1nnc(-c2ccccc2Cl)n1`, the inhibition was -50%.

For `CCOc1cc(C(=O)N2CCc3cc(OC)c(OC)cc3C2)ccc1OC(F)F`, the inhibition was 77.3% (active). For `O=C(Cn1cnc2c(cnn2-c2ccccc2)c1=O)NCc1ccccc1` the value was -70.3%; for `O=C(CSc1nnc(-c2c[nH]c3ccccc23)n1-c1ccc(F)cc1)NCc1ccco1`, -15.6%. For `COc1ccc(C2=NOC(C(=O)NCc3ccco3)C2)cc1OC` (configuration not stated) the value was -23.3%; for `CC(Oc1ccc(Cl)cc1)C(=O)Nc1ncccn1` (configuration not stated), 16%. Take `CCOc1ccccc1-n1c(SCC(=O)NCc2ccco2)nnc1-c1ccncc1`: the inhibition was 6.1%. For `O=C(Oc1ccc(-c2nc(-c3ccccn3)no2)cc1)c1ccccc1` the value was 49.6% (active); for `CCOC(=O)c1ccc(-c2ccc(C(=O)Nc3cccnc3)o2)cc1`, -51.3%; for `O=C(c1cccc(C(=O)N2CCc3ccccc32)n1)N1CCc2ccccc21`, 0.9%. For `COc1ccc(OCc2ccc(-c3nc4ccccc4c(=O)n3N)o2)cc1` the value was -59%; for `COCc1[nH]nc2c1C(C1C=CCCC1)C(C#N)=C(N)O2` (configuration not stated), -8%; for `Cc1nnc(SCC(=O)NCc2cccs2)[nH]c1=O`, 13.6%. In the case of `COc1ccc(NC(=O)Nc2cccc3cccnc23)cc1` it was -65.5%; in that of `CCOC(=O)c1sc(N(Cc2ccccc2)C(=O)CN2C(=O)CN(C)C2=O)nc1C`, 3.4%; in that of `CCCC(=O)C1=C(N(C)c2ccccc2)CC(C)(C)C(C(=O)OC)C1=O` (configuration not stated), -2.3%.

For the molecule `CS(=O)(=O)c1ccc2nc(NC(=O)CN3CCCCCC3)sc2c1`, the inhibition was 3.7%. For `C[N+]1(CCNC(=O)/C=N/O)CCCCC1` the value was 3.2%; for `CCOC(=O)N1CCN(C(=O)C2CCN(c3ncnc4c3sc3cccc(F)c34)CC2)CC1`, 55.2% (active). For `O=C(OCC(=O)c1cccs1)C1=COCCO1` the value was -24.5%. In the case of `CCC(=O)Nc1ccc2c(c1)nc(CCN1CCN(C)CC1)n2C` it was 2.6%; in that of `CC1=C(C(=O)OCc2ccccc2)C(c2ccco2)n2ncnc2N1` (configuration not stated), 14.7%. With `CC1CCCCN1S(=O)(=O)c1ccc(C(=O)Nc2nnc(-c3cccs3)o2)cc1` (configuration not stated), the inhibition was 49.4% (active).

Consider `COCc1cc(C)nc(Nc2cc(C)ccc2C)c1C#N`, for which the inhibition is 3.4%. For `Cc1cccc(NC(=O)CSC(N)=O)c1C` the value was 9.5%. In the case of `COC(=O)c1ccccc1NC(=O)C1CCN(S(=O)(=O)c2cc(OC)ccc2OC)CC1` it was 4.4%. In the case of `CCOC(=O)N1CCN(CC(=O)Nc2cc(C)nn2-c2nc3ccccc3s2)CC1` it was -0.5%; in that of `Clc1ccc(Cc2nnc(-c3cccs3)o2)cc1`, -59.5%.

On to `COc1ccc(N2CCN(C(=O)CSc3ncnc4c3cnn4-c3ccc(OC)cc3)CC2)cc1`, for which the inhibition was -9%. As for `COc1cc(Cl)c(C)cc1NC(=O)CSc1nnc(-c2cccnc2)n1Cc1ccco1`, the inhibition was -10.6%. For the molecule `Cc1noc(COc2ccccc2OCC(O)CNC(C)(C)C)n1` (configuration not stated), the inhibition was 0.5%. In the case of `CC1CCCN(Cc2nc3c(c(=O)n(C)c(=O)n3C)n2CC(=O)c2ccccc2)C1` (configuration not stated) it was -26.7%; in that of `c1c2c(cc3sc(N4CCCCC4)nc13)OCCO2`, 71.4% (active). With `COc1ccc(-c2cn3ccsc3n2)cc1`, the inhibition is -53.3%. In the case of `COC(=O)c1sc(NC(=O)c2csc3c2CCCC3)nc1C` it was -50.9%. For `Cc1noc(NS(=O)(=O)c2ccc(N3CC(O)=C(c4ccccc4)C3=N)cc2)c1C` the value was 10.1%.

Take `CN(C)c1ccc(CNC23CN4CN(CN(C4)C2)C3)cc1`: the inhibition was 14.1%.

On to `O=C(Nc1ccccc1C(F)(F)F)c1cc(-c2ccc(O)cc2)on1`, for which the inhibition is -64.4%.

As for `O=C(Nc1cccc(Cl)c1)OCc1ccccn1`, the inhibition is -33.6%.

`CCCOc1ccccc1C(=O)NCCCC(=O)O`: the inhibition is -3.2%.
